Mtb betalactam: beta-lactam sensitization of Mtb H37Rv | inhibition, % at 25 µM | M. tuberculosis H37Rv growth with meropenem, percent inhibition | hit rate 0.27% among 330,000 | AID 434955; call rule not given here;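 note: growth measured after seven days incubation then overnight dye step; 0% = bacteria only wells and 100% = bacteria with antibiotic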
FBA Mtb inh: Mtb fructose-bisphosphate aldolase inhibition; P9WQA3; purified M. tuberculosis FBA, fluorescence read-out; inhibition, % at 1 µM; hit rate 2.3% among 360,000;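 note: 0% = vehicle and 100% = reference inhibitor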
Target sequence (P9WQA3 whole entry, looked up): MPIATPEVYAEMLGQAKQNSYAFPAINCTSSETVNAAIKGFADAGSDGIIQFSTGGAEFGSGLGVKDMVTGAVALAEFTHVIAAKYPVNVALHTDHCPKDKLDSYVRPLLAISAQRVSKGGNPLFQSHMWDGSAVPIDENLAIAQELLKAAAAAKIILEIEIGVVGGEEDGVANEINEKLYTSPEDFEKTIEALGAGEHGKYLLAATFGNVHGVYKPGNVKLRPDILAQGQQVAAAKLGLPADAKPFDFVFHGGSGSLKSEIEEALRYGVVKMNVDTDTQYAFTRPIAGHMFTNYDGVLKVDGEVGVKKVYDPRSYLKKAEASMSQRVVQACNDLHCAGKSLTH
GDH-TPI counter-1: inhibits GDH-TPI coupling enzymes, artifact for Mtb FBA screen | GDH-TPI coupled enzyme counterscreen, NADH absorbance | inhibition, % at 4.8 µM | hit rate 1.2% among 360,000; in the data active = inhibition above about 30%;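 note: 0% = DMSO wells and 100% = wells lacking the enzyme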
Rv3671c inh: inhibitors of M. tuberculosis serine protease Rv3671c. P9WHR9. inhibition, % at 5.96 µM. hit rate 0.048% among 320,000. AID 2606; in the data active = inhibition above about 38%;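 note: extracellular domain of Rv3671c used as enzyme; 0% = enzyme with DMSO and 100% = no enzyme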
Target sequence (P9WHR9 whole entry, looked up, the tested form may be a part): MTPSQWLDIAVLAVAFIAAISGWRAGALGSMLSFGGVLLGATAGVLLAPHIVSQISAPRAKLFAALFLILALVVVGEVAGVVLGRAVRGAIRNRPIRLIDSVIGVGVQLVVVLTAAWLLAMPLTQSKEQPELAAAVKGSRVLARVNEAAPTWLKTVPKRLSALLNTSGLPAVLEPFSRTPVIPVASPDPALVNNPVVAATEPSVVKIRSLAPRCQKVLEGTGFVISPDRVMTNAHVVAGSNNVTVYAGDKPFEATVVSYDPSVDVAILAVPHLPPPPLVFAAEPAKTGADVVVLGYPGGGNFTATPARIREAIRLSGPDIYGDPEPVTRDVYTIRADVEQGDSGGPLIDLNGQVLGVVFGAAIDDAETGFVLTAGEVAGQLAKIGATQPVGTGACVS
UGM FP inh: inhibitors of M. tuberculosis UDP-galactopyranose mutase | P9WIQ1 | purified UGM, fluorescence polarization probe displacement | inhibition, % at 10 µM | hit rate 0.06% among 320,000; in the data active = inhibition above about 10%, passing the limit was not always enough
Mtb FBA inh conf: confirmation of M. tuberculosis fructose-bisphosphate aldolase inhibitors. shares compounds with FBA Mtb inh. purified M. tuberculosis FBA, fluorescence read-out. inhibition, % at 1 µM. hit rate 78% among 5,600. AID 651616;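 note: 0% = vehicle wells and 100% = reference inhibitor wells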
GDH-TPI counter-2: counter-screen for M. tuberculosis FBA inhibitors: GDH-TPI coupled enzyme inhibition; shares compounds with FBA Mtb inh; GDH-TPI coupled enzyme counterscreen, fluorescence; inhibition, % at 1 µM; hit rate 81% among 5,600; in the data active = inhibition above about 10%
GDH-TPI dose: GDH-TPI dose response counter-screen for Mtb FBA; shares compounds with FBA Mtb inh; GDH-TPI coupled enzyme assay, fluorescence, artifact counterscreen; IC50, µM; hit rate 79% among 170; call rule not given here
Starred values were filed as active, the others as inactive; ? = inconclusive; . = not tested or not shown; + = active, no number. Shown are actives, neighbours in structure and some others; about 3.5% of the full set was active somewhere. Cut-off read from the data, not from the text of the source, unless noted: active = inhibition above about 27%; inactive = the rest.

SMILES | Mtb betalactam | FBA Mtb inh | GDH-TPI counter-1 | Rv3671c inh | UGM FP inh | Mtb FBA inh conf | GDH-TPI counter-2 | others
CC(=O)c1ccc(-c2ccc(C(=O)N(C)c3c(N)n(Cc4ccccc4)c(=O)[nH]c3=O)o2)cc1 | -2.2 | -1.3 | 21.4 | -0.7 | -1.7 | . | .
O=C(C[C@@H]1C/C=C\C[C@H](Cc2ccc(F)cc2)C(=O)OC[C@H]2CCCN2C1=O)NCCO | -2.0 | 0.8 | 5.5 | 10.0 | . | . | .
Nc1cccc(-c2cn3cccnc3n2)c1 | -7.9 | 6.3 | 6.9 | 5.9 | 1.6 | . | .
CC(=O)Nc1cc2c(ccc3ccccc32)oc1=O | -7.8 | 104.8* | 11.4 | -6.0 | -0.8 | 69.2* | 62.9*
C=C(Cl)COc1ccc2c(C)cc(=O)oc2c1 | 37.5 | 18.5 | 5.7 | -5.8 | 1.4 | . | .
COc1cc(C#Cc2c(C=O)n(C)c3ccccc23)cc(OC)c1 | 3.1 | 6.4 | 15.1 | 2.7 | 2.5 | . | .
CCCCn1c(-c2ccc(C(C)(C)C)cc2)nc2cc3[nH]c(=O)c(C(C)C)nc3cc21 | 3.1 | 14.7 | 1.2 | 0.3 | 1.3 | . | .
COc1ccc2c(c1)cc(C(=O)N[C@@H](Cc1ccccc1)C(=O)O)n2C | -1.8 | 91.7* | 0.7 | -6.4 | 1.5 | 121.3* | 87.5*
CCOC(=O)c1sc(NC(=O)/C=C/c2ccccc2)nc1C | -5.1 | 0.9 | 0.8 | 7.4 | 0.0 | . | .
CCCN1C(=O)C(=O)c2cc(Cl)ccc21 | 3.6 | 2.1 | 2.1 | 4.1 | -2.1 | . | .
Cc1oc(-c2ccccc2Cl)nc1CSCC(=O)NC1CCCC1 | 8.5 | 0.9 | -6.6 | 0.3 | -0.2 | . | .
N#Cc1ccc(CCc2ccccc2)[nH]c1=O | . | 31.3* | 16.7 | . | . | 1.5 | 0.0
CCCCCC(=O)Nc1cccc(-c2nc3ncccc3o2)c1 | -1.1 | 41.2* | 8.2 | -4.2 | 0.0 | 72.0* | 61.0*
CN1CCN(C(=O)C2Cc3c(-c4ccc5c(c4)OCO5)ccnc3O2)CC1 (stereo not given) | . | 40.2* | 7.3 | . | . | 18.0 | 6.3 | GDH-TPI dose=3.08*
CC(C)N1CC(O)=C(c2nc3ccccc3c(=O)[nH]2)C1=N | 3.0 | 43.9* | 10.2 | 1.5 | 1.7 | + | 170.2*
Cc1ccc(-n2nc(C)c3c(C)c(CCC(=O)O)c(C)nc32)cc1C | 3.4 | 40.2* | 2.2 | -3.2 | -0.1 | 0.7 | -0.1
O=C(O)c1cnc2ccccc2n1 | 5.0 | 33.5* | 5.2 | -2.5 | -1.9 | 61.7* | 43.3*
COc1ccc2cc(C(N)=O)c(=Nc3ccccc3)oc2c1 | -2.7 | 35.6* | 13.2 | -20.1 | 0.1 | 10.3 | -5.4 | GDH-TPI dose=>10
CCc1cc(=O)oc2c(C)c(OCC(=O)NC3CC(C)(C)NC(C)(C)C3)ccc12 | 2.5 | 37.5* | 18.4 | -1.9 | -3.0 | 139.2* | 124.0*
Cc1oc(-c2cccs2)nc1CSCC(=O)NC1CC1 | -1.3 | 35.0* | -5.9 | 6.8 | -1.2 | -1.9 | -6.2
COc1ccc(CCNC(=O)COC(=O)c2ccco2)cc1OC | -5.8 | -11.5 | -10.6 | -0.5 | -0.7 | . | .
CN(Cc1nc(-c2ccc(Cl)cc2)no1)C(=O)CCN1C(=O)[C@H]2CC=CC[C@H]2C1=O | 0.0 | -2.0 | 2.6 | 5.1 | -2.4 | . | .
COc1cc(CNc2ncnc3c2[nH]c2ccc(C)cc23)cc(OC)c1 | 85.4 | 35.4* | 4.8 | 15.9 | -3.3 | -5.3 | -0.5
CC(=O)OCC(=O)c1ccc2ccn(C(C)=O)c2c1 | 10.9 | 35.8* | 14.8 | -0.4 | -1.7 | 15.4 | 19.9*
Cc1nn(-c2ccccc2)c2nc(-c3cccs3)cc(C(=O)NN)c12 | -1.3 | 6.9 | 9.4 | -32.9 | -0.6 | . | .
SMILES | Mtb betalactam | FBA Mtb inh | GDH-TPI counter-1 | Rv3671c inh | UGM FP inh | Mtb FBA inh conf | GDH-TPI counter-2 | others
CC(C)NCC(O)Cn1c2c(c3ccccc31)CCc1c-2cnn1-c1ccccc1 (stereo not given) | 100.2 | 32.8* | 6.8 | -4.9 | -1.7 | 8.1 | 0.0
CC1CC(C)(C)CC2(C1)NC(=O)N(CC(=O)NCc1ccccc1F)C2=O (stereo not given) | 2.6 | -2.1 | 2.9 | -4.8 | 0.3 | . | .
CC(NC(=O)/C(C#N)=C/c1ccc([N+](=O)[O-])o1)c1ccccc1 (stereo not given) | 100.4 | 4.0 | 19.2 | -18.6 | 0.5 | . | .
CCc1cc(=O)oc2cc(C)cc(OCC(=O)N[C@@H](CSCc3ccccc3)C(=O)O)c12 | -6.0 | 36.8* | -2.0 | -6.3 | 2.7 | + | 162.1*
CCCOc1ccc(-c2cc(C(=O)NCC3CCCO3)c3ccccc3n2)cc1 (stereo not given) | 89.3 | 28.0* | 13.9 | -5.9 | -3.8 | 176.7* | 153.6*
CCOC(=O)c1cc2ccc3ccccc3c2s1 | 92.2 | 4.5 | 3.5 | -3.0 | 2.9 | . | .
CSC1=NC(NCCCO)c2c(sc3c2CC(C)(C)OC3)N1 (stereo not given) | -10.7 | 27.8* | 11.9 | -15.7 | -1.8 | 107.3* | 92.3*
C[C@@H]1COC(=O)[C@H](Cc2ccc(F)cc2)C/C=C\C[C@@H](CC(=O)NCCO)C(=O)N1 | 5.3 | -1.9 | 7.4 | 0.0 | 0.6 | . | .
COc1ccc(CCNC(=O)COC(=O)c2ccccc2NCCO)cc1OC | -3.9 | 91.0* | 5.0 | 0.1 | 1.3 | 128.2* | 77.6*
O=C1c2ccccc2NC(c2cccc(F)c2)N1Cc1ccco1 (stereo not given) | 0.8 | 59.6* | 9.4 | -2.9 | 1.8 | 74.3* | 59.0*
COc1ccccc1C(=O)Nc1nc2cc3c(cc2s1)OCCO3 | -1.2 | 8.9 | 3.9 | -1.9 | 2.2 | . | .
NNc1nc(-c2ccccc2)cc(-c2ccccc2)n1 | 1.0 | 2.5 | 13.6 | -18.3 | -0.2 | . | .
C=CCn1c(=O)/c(=C\c2ccsc2)s/c1=C(/C#N)C(=O)NCCN1CCOCC1 | 1.7 | 0.6 | 7.5 | 2.5 | ? | . | .
COC(=O)C(C)NC(=S)N1CCN(c2c(F)cc3c(=O)c(C(=O)O)cn(C4CC4)c3c2OC)CC1C (stereo not given) | 99.7 | 30.1* | 27.3 | -2.4 | -2.7 | + | +
O=C(NCC1CC1)C1Cc2c(-c3ccc4c(c3)OCO4)ccnc2O1 (stereo not given) | . | 54.1* | 11.7 | . | . | 138.0* | 94.5*
COc1ccc2ccc(=O)oc2c1CC(=O)C(C)C | -3.7 | 39.0* | 13.9 | -2.8 | . | 26.5 | 17.6*
Cc1c(Cl)cccc1NC(=O)CSc1ncnc2c1cnn2CCO | 4.5 | 0.4 | 7.2 | . | -1.5 | . | .
Cc1ccccc1C1c2[nH]c3ccccc3c2C[C@H]2C(=O)N(c3ccccc3C(=O)NCCCN3CCOCC3)C(=O)N12 (stereo not given in full) | -6.1 | 1.1 | -3.9 | -14.2 | 0.3 | . | .
COc1ccc(-c2c(C)oc3c(CN4CCCC(C)C4)c(O)ccc3c2=O)cc1OC (stereo not given) | . | 38.5* | 18.2 | . | . | -0.1 | -2.1
CN1OC[C@@H]2C(=O)N3CCc4c([nH]c5ccccc45)[C@@H]3C[C@@H]21 | . | 37.7* | -8.1 | . | . | + | 191.6*
COc1cc(/C=N/NC(=O)CN2CCCCC2)ccc1OCc1ccc(Br)cc1 | 63.4 | -0.6 | 11.1 | -2.0 | 0.3 | . | .
CCCCCCC1(C)NC(=O)N(C(C)C(=O)Nc2ccc(N3CCOCC3)cc2)C1=O (stereo not given) | -6.3 | 1.6 | 2.1 | 4.3 | 3.2 | . | .
CCOC(=O)C1CCN(C(=O)COC(=O)Cc2ccc(Cl)cc2)CC1 | 4.0 | -3.4 | -6.4 | -2.7 | 0.0 | . | .

Compound activity deposited in PubChem BioAssay by several laboratories.
